# Results taken from PubChem BioAssay.
# “And” between values parts separate entries of the source, which are not always exact repeats. Identical values can stand only once. The source made the active and inactive calls.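 Rule for the calls, unless noted: active = inhibition at or above 50% relative to wild type and mutant plate controls; inactive = inhibition below 50%.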
# How the values were obtained:
# [1] = inhibitors of TNFa-induced NFkB p65 translocation, primary screen, imaging, HUVEC, MLSMR starter and 10KST1 sets (AID 438;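 active = inhibition above 20% together with a positive visual image hit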;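 note: compound added about 3h40 before a 20 min TNFalpha stimulation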;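 for inhibition: signal is the nuclear over cytoplasmic p65 intensity ratio per well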); settings: HUVEC TNFa-induced p65 nuclear translocation; cell count: measured here: nuclei count (cytotoxicity indicator), at 2.08 µM unless noted; inhibition: at 2 µM, stronger effect = higher value unless noted
# [2] = reduction of polyQ htt aggregates in cells – imaging, exon1htt(103Q)mCFP cells, high-content imaging, primary screen (AID 483;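 active = visual image review flags a hit and inhibition of aggregation exceeds 20%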;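 note: compound exposure lasted 3 days before fixation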;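 for nuclei count: percent of the per-plate median nuclei count of sample wells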); settings: exon1htt(103Q)mCFP cell line, aggregate imaging, at 2 µM; inhibition of aggregation: stronger effect = higher value; nuclei count: measured here: cell count, toxicity
# [3] = endothelial E-selectin expression blockers – imaging, HUVEC, immunofluorescence, MLSMR starter and 10KST1 sets, primary screen (AID 487;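 active = visually confirmed hit in the image check and inhibition above 20%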;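 for inhibition: signal is fraction of cell area covered by stained E-selectin grains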;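 for nuclei count: 100% = median nuclei count of all wells on the same plate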); settings: HUVEC TNFalpha-induced E-selectin immunofluorescence imaging, at 2 µM; inhibition: stronger effect = higher value; nuclei count: measured here: cell number, toxicity
# [4] = Primary imaging screen for DUSP6 inhibitors that restore phospho-Erk in transfected HeLa cells, chemical complementation (AID 609;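 active = compounds giving at least 50% inhibition in the cell-based MKP-3 phosphatase rescue imaging test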;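 for inhibition: phospho-Erk level distribution per well compared with pooled transfected vehicle control wells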); settings: HeLa MKP-3 transfected, phospho-Erk imaging KS statistic, at 10 µM
# [5] = target: Dual specificity protein phosphatase 6 (Homo sapiens) (UniProt Q16828); assay: as above; settings: HeLa MKP-3 transfected, phospho-Erk imaging KS statistic, at 10 µM, stronger effect = higher value
# [6] = target: Voltage-gated potassium channel subunit beta-2 (Rattus norvegicus) (UniProt P62483); assay: inhibitors of rat Kvbeta2 reductase activity – biochemical, NADPH fluorescence, primary screen (AID 622;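 active = fluorescence slope higher than the sample average by over 3 SD, cut at about -0.22 in these data, passing the limit was not always enough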;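 note: slope of raw intensity against log time taken from 70 to 1610 s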); settings: recombinant KvBeta, 4-cyanobenzaldehyde reduction, at 10 µM, stronger effect = higher value
# [7] = target: Voltage-gated potassium channel subunit beta-2 (Rattus norvegicus) (UniProt P62483); assay: enhancers of rat Kvbeta2 NADPH turnover – biochemical, NADPH fluorescence, primary screen (AID 623;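 active = NADPH fluorescence slope more negative than the mean of all samples by about 3 SD, 99.7% confidence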;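 note: fluorescence intensity change per second fitted from 20 to 320 s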); settings: Recombinant KvBeta, NADPH fluorescence decrease slope, 10 min; at 10 µM; stronger effect = lower value
# [8] = target: Alpha-2C adrenergic receptor (Homo sapiens) (UniProt P18825); assay: compounds altering alpha2C-coupled GIRK flux – cell-based, HEK293 alpha2C/GIRK1/2, thallium flux, primary screen (AID 624;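 active = fluorescence slope after compound addition differing from the mean of all screened samples at 99.7% confidence, in either direction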;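 note: slope of fluorescence ratio to pre-addition baseline per second over 15 to 24 s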); settings: thallium flux BTC fluorescence, at 10 µM, actives lie on both sides
# [9] = inhibitors of larval lipid processing in zebrafish, primary screen, whole organism, PED6 fluorescence, gall bladder and intestine (AID 686;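 active = a full or partial loss of lipid-probe fluorescence in the fish gall bladder, intestine or both, judged by eye; inactive = no fluorescence loss, or compound toxic to the fish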;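 note: larvae 5 to 7 days old with five fish per well; signal comes from phospholipase A2 cleavage of quenched PED6 carried via bile; overnight exposure to compound and PED6 before scoring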); settings: Zebrafish larvae PED6 lipid processing, fluorescence scoring
# [10] = loss of swimming-algae plug formation – whole organism, Chlamydomonas reinhardtii, WT vs cilia-less mutant, absorbance, 96-well, primary screen (AID 463189); settings: Chlamydomonas reinhardtii gravitaxis, OD600 absorbance, 2 days; at 10 µM; stronger effect = higher value;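 note: 0% = wild type cc124 cells in DMSO and 100% = ciliumless bld1 mutant cells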
# [11] = blockers of RIG-like receptor reporter activation – cell-based, Sendai virus stimulus, luciferase, 10K MLSCN set, TLR/RLR signaling modifier project, primary screen (AID 602276;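 active = inhibition at or above 50% at 10 µM; inactive = inhibition below 50%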;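 note: firefly luciferase from ISG56 promoter only with Renilla not read in this screen; 0% = Sendai virus plus DMSO and 100% = medium plus DMSO without virus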); settings: HEK293 RL24 IRF3 luciferase reporter, at 10 µM, stronger effect = higher value
# [12] = TLR3 IRF3 reporter activation blockers – cell-based, poly I:C stimulus, luciferase, 10K MLSCN set, primary screen (AID 602277;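 active = inhibition of the reporter signal at or above 50%; inactive = inhibition below 50%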); settings: HEK293-TLR3 RL24 IRF3 luciferase reporter, at 10 µM, stronger effect = higher value
# [13] = measured here: cell density z-score
# [14] = measured here: nuclear c-Myc green intensity z-score
# [15] = measured here: nuclear pErk red intensity z-score, stronger effect = higher value
# Alpha-2C adrenergic receptor (Homo sapiens), sequence (P18825 whole entry, looked up): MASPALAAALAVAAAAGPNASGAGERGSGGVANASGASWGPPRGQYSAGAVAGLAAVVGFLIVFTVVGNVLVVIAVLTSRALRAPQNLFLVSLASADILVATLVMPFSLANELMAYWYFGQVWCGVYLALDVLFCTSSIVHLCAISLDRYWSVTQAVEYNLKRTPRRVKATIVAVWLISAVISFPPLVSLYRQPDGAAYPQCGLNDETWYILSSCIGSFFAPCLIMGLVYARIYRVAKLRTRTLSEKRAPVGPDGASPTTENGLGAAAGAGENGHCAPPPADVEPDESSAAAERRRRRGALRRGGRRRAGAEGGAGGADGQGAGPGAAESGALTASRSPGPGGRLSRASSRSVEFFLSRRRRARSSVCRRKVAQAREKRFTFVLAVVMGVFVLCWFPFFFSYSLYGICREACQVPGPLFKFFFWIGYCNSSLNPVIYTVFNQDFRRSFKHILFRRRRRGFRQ
# Voltage-gated potassium channel subunit beta-2 (Rattus norvegicus), sequence (P62483 whole entry, looked up): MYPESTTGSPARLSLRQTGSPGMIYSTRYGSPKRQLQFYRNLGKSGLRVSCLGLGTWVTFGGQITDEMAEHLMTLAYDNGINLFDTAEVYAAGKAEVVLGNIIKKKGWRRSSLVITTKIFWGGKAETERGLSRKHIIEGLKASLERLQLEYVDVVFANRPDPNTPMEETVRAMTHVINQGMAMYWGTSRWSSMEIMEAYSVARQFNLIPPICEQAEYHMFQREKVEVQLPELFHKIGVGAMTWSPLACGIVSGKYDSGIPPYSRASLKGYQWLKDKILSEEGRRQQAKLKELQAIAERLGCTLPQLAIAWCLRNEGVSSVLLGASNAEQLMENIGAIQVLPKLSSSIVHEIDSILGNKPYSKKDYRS
# Dual specificity protein phosphatase 6 (Homo sapiens), sequence (Q16828 whole entry, looked up): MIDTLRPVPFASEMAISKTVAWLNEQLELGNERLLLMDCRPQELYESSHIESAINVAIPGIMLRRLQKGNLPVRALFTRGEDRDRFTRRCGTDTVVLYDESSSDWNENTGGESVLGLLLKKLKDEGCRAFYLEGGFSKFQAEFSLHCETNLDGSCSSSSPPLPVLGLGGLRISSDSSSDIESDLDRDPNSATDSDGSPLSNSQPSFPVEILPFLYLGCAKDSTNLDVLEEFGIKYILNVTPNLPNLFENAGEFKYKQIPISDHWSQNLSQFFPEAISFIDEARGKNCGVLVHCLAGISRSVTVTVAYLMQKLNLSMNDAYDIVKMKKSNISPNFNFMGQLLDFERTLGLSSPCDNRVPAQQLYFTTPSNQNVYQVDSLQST
Compound,cell count [1],inhibition [1],inhibition of aggregation [2],nuclei count [2] [%],inhibition [3],nuclei count [3] [%],"z-score [4, 13]","z-score [4, 14]","z-score [4, 15]",inhibition [5],fluorescence slope [6],NADPH fluorescence slope [7],slope [8],outcome [9],inhibition [10],inhibition [11],inhibition [12],"z-score ([4]; measured here: cell density z-score, cells stimulated with TPA for 15 min)","z-score ([4]; measured here: nuclear c-Myc green intensity z-score, cells stimulated with TPA for 15 min)","z-score ([4]; measured here: nuclear pErk red intensity z-score, stronger effect = higher value, cells stimulated with TPA for 15 min)"
CCOC(=O)c1cc2c(cn1)[nH]c1ccccc12,594,-2.5% (inactive),2% (inactive),102,-12.8% (inactive),110,-0.332,-1.06,-1.1,1.48% (inactive),-0.368 (inactive),7.4e-07 (inactive),0.00544 (inactive),inactive,-6.97% (inactive),-4.33% (inactive),-27.3% (inactive),,,
CC(C)(C)OC(=O)c1c(N)n(Cc2ccco2)c2nc3ccccc3nc12,394,-12.8% (inactive),-3.4% (inactive),81,-57.4% (inactive),127,0.353,-0.801,-1.16,13.4% (inactive),-0.293 (inactive),5.9e-05 (inactive),0.00636 (inactive),inactive,19.2% (inactive),6.73% (inactive),-1.48% (inactive),,,
CN1[C@@H]2CC[C@H]1CC(OC(=O)C1C=Nc3ccccc31)C2 (stereo partly specified),619,0.8% (inactive),-36% (inactive),99.6,-33.8% (inactive),116,-1.01,-0.312,0.0205,8% (inactive),-0.448 (inactive),-6.1e-05 (inactive),0.00567 (inactive),inactive,-4.66% (inactive),-81.8% (inactive),52.8% (active),,,
CN1C(=O)CN=C(c2ccc(Cl)cc2)c2cc(Cl)ccc21,702,-2.8% (inactive),-25.6% (inactive),108,-88.1% (inactive),128,0.107,-0.617,0.523,-6.41% (inactive),-0.442 (inactive),-4.1e-05 (inactive),0.00345 (inactive),inactive; toxic,-0.225% (inactive),0.552% (inactive),32% (inactive),,,
CCCC(=O)OCC[N+](C)(C)C,626,-8.2% (inactive),-16.7% (inactive),111,-31.1% (inactive),135,0.404,-0.787,0.37,13.3% (inactive),-0.481 (inactive),5e-06 (inactive),0.00561 (inactive),inactive,18.3% (inactive),21.4% (inactive),35% (inactive),,,
Clc1ccc(COC(Cn2ccnc2)c2ccc(Cl)cc2Cl)c(Cl)c1 (stereo unspecified),692,"-0.4% [at 2 µM, stronger effect = higher value, 0% TNFa-plus-vehicle, 100% no-TNFa wells] (inactive)",,,-73.1% (inactive),144,,,,31.1% [cells stimulated with TPA for 15 min] (inactive),-0.515 (inactive),-3.4e-05 (inactive),0.00694 (inactive),inactive; toxic [screened at 20 µM (by protocol)],36.1% (inactive),15.4% (inactive),32.2% (inactive),-0.0883,1.51,-0.416
NCC1(CC(=O)O)CCCCC1,645,-5.2% (inactive),-6.5% (inactive),100,-78.6% (inactive),116,-0.493,0.124,-0.808,1.38% (inactive),-0.493 (inactive),-3.2e-05 (inactive),0.00518 (inactive),inactive,4.56% (inactive) and -5.83% (inactive),-3.61% (inactive),3.7% (inactive),,,
CC(=O)[C@H]1CC[C@H]2[C@@H]3CC[C@H]4C[C@H](O)CC[C@]4(C)[C@H]3C(=O)C[C@]12C,549,-11.5% (inactive),17.3% (inactive),94.7,-98.9% (inactive),100,-1.19,-0.45,1.1,-6.41% (inactive),-0.534 (inactive),-4.5e-05 (inactive),0.00562 (inactive),inactive,5.76% (inactive) and -1.15% (inactive),10.2% (inactive),20.7% (inactive),,,
CC(C)C(=O)N1CCN(CCN=Cc2c(O)n(C)c(=O)n(C)c2=O)CC1,517,-3.1% (inactive),-28.7% (inactive),138,-78.2% (inactive),112,0.289,-1.08,0.644,1.9e-07% (inactive),-0.5 (inactive),-3.4e-05 (inactive),0.00563 (inactive),inactive,33.6% (inactive),-6.82% (inactive),-2.86% (inactive),,,
